IP6K1 inhibitor: inhibitors of human IP6K1; activity change, % (series mostly up to about 58 µM); AID 1645851; 140,000 tested, 0.81% active; IP6K1 kinase, ADP-Glo luminescence, 2 h; active compounds read low; Q92551; in the data active means activity change below about -25%; further: on the % scale 0 is the no-effect control and ±100 the full control effect
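ADP-Glo luminescence measures ADP made by human IP6K1 during a 2 h RT reaction with ATP/IP6 (mix at 1.3 mM/130 uM); top library doses 57.5 and 19.1 uM final.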
HEK293 viab: counter-screen for SNCA expression inhibitors: cell viability; AID 1671193; 150,000 tested, 0.12% active; HEK-293-SNCA-luc viability, GF-AFC fluorescence, 24 h; Potency, µM (series often up to 57.1 µM), for the others: at the highest dose activity change, negative = cytotoxicity, usual class: cytotoxic;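 further: potency means the concentration at half of the fitted maximal effect; 0% = DMSO-treated cells and -100% = medium-only wells without cells; nearly all actives have a fitted effect of over 30% in size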
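HEK-293-SNCA-luc cells (1500/well) plated 24 h, then exposed 24 h to a dilution series; GF-AFC added 30 min at 37C, fluorescence 405/540 nm; normalised to medium-only and DMSO wells, Hill fit.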
SNCA expr inh: inhibitors of alpha-synuclein (SNCA) gene expression. 140,000 tested, 0.17% active. HEK-293 SNCA-luciferase knock-in, luminescence, 24 h. Potency, µM (doses to about 57.2 µM), for the others: at the highest dose activity change, negative = inhibition, hits mostly inhibitors;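 further: potency means the concentration at half of the fitted maximal effect; plate controls were DMSO cells for no effect and cell-free wells for full effect; nearly all actives have a fitted effect of over 45% in size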
KDM5B inh: inhibitors of human KDM5B histone demethylase. KDM5B demethylase, FDH-coupled NADH fluorescence (FDH is formaldehyde dehydrogenase). 220,000 tested, 2.6% active. Q9UGL1. Potency, µM (top dose mostly 57.7 µM), most hits filed as inhibitors. AID 1347165; further: potency means the concentration at half of the fitted maximal effect; 0% is about no effect; nearly all actives have a fitted effect of over 70% in size
Target sequence (Q9UGL1 whole entry, looked up): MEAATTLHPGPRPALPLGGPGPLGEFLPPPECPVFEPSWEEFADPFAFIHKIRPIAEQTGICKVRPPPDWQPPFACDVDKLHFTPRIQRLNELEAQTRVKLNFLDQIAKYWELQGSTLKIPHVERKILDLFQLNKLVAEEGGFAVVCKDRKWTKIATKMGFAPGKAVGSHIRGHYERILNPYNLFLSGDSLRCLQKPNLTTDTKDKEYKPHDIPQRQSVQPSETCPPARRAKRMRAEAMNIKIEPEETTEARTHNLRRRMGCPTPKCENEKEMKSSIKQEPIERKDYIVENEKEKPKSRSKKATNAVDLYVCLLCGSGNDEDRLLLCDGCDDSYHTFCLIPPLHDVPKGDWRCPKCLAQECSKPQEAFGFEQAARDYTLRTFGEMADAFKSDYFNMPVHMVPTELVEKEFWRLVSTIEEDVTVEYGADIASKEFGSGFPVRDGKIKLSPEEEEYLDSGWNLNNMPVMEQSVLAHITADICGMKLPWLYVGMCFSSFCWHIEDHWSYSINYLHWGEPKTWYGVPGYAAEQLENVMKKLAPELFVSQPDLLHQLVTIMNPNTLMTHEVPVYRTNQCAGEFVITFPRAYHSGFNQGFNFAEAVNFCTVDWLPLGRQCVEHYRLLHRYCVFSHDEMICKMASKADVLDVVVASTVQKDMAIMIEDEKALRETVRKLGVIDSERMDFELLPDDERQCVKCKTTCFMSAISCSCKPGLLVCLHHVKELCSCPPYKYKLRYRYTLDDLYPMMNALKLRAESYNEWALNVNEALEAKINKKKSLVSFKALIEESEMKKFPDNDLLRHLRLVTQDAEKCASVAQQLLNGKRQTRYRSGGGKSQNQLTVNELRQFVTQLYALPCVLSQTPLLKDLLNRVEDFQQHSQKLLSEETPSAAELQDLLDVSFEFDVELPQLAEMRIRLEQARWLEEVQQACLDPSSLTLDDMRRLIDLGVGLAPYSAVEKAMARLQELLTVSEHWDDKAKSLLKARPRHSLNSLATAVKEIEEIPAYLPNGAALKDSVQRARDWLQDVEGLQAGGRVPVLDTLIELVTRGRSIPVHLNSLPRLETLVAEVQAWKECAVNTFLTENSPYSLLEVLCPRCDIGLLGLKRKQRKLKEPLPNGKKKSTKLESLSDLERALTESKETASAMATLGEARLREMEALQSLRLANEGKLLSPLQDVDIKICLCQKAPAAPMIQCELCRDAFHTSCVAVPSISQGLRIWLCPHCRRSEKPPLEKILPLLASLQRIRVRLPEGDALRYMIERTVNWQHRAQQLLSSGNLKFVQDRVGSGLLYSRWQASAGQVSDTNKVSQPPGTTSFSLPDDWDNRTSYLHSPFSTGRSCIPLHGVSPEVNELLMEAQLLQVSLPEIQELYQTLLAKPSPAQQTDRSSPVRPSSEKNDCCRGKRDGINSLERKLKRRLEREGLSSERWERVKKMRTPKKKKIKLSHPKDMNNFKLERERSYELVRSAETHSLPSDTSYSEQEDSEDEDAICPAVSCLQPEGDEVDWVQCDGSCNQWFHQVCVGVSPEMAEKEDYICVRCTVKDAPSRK
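KDM5BΔAP (200 nM final) in 50 mM HEPES pH 7.5, 0.01% Tween-20 was preincubated 10 min at RT with compound over a concentration range. Substrate mix (H3K4me3 12.5 µM, α-KG 25 µM, Fe²⁺, ascorbate, NAD⁺, FDH) was added, and NADH fluorescence change over 30 min gave dose-response curves.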
* hit, by the source's call; i = inactive; ? = inconclusive; . = no result given; [ ] = another dose, or the depositor's remark. An excerpt weighted towards active compounds, which were near 2.9% of everything screened. Unless noted, the call rests on the fitted dose curve; in most records, active means well fitted curve in the direction sought with a large enough effect; inconclusive means small, poorly fitted or top-dose-only effect, or another doubt; inactive means no such curve, though single readings can be large; an effect the other way counts as inactive or inconclusive.

SMILES | IP6K1 inhibitor | HEK293 viab | SNCA expr inh | KDM5B inh
Cc1csc(NC(=O)c2ccc3c(c2)OCCN(CCC(F)(F)F)C3)n1 | 2.4 | -6.2%[87.6 µM] | 49.4%[87.6 µM] | 35.5µM*
COc1ccc(NC(=O)Cc2c[nH]c3ncc(-c4ccccc4C)cc23)cc1 | -21.3 | -15.5%[87.6 µM] | ? | ?
Cc1nc(N(C)C)ncc1C(=O)N[C@@H]1CCNC[C@H]1O | 16.3 | -0.2% | -7.0% | 14.1µM*
COc1ccc(CNC(=O)C[C@@H]2C[C@H]3O[C@H](CNCc4cnccc4C(F)(F)F)[C@@H](O)[C@H]3O2)cc1 | -15.6 | 0.0% | 15.7% | i
CCc1noc(-c2cccn3c(CNC(=O)c4cccnc4)nnc23)n1 | 11.6 | -1.9% | 9.3% | 31.6µM*
CCn1c2ccccc2c2cc(CN3CCN(Cc4ccc(Cl)cc4)CC3)ccc21 | -20.0 | 5.3% | ? | ?
Cc1ccc(NC(=O)CN(C)C(=O)c2cccc(S(=O)(=O)NCC3CCCO3)c2)cc1 (centres undefined) | . | . | . | i
O=C(Nc1ccc(F)cc1)c1cc2n(n1)CC(c1ccc3c(c1)OCO3)OC2 (centres undefined) | -4.3 | -14.1% | ? | ?
COC(=O)N1CCCN(c2nc3ncccc3o2)CC1 | -6.0 | -2.8%[87.6 µM] | -18.8%[87.6 µM] | 25.1µM*
O=C(Nc1ccc(C(=O)N2CCCCC2)cc1)c1nsc2ccccc12 | 13.8 | -19.5% | 10µM* | i
COCCC1(NC(=O)C2CCC2)CCN(CC2CC2)CC1 | 14.4 | -12.3% | -9.4% | i
Nc1nc(=O)n([C@H]2C[C@H](O)[C@@H](CO)O2)cc1F | . | -14.6% | -15.5% | .
O=C1NCCCCCCN(Cc2cccc(F)c2)[C@H]2C[C@H](C(=O)N3CCc4ccccc4C3)C[C@@H]12 | -2.2 | -24.5% | ? | ?
Cc1noc(-c2ccn3c(CNC(=O)c4ccc(F)c(Cl)c4)nnc3c2)n1 | 17.7 | 0.0% | 3.0% | 25.1µM*
COc1ccc(-c2cc(N3CCCC(NC(=O)c4cccc(N(C)C)c4)C3)n[nH]2)cc1 (centres undefined) | 0.0 | -18.3% | 26.0% | 28.2µM*
COCc1nc2nc(-c3ccccc3)c(-c3ccc(OC)nc3)cc2n1C | 18.8 | 2.7%[87.6 µM] | -16.2%[87.6 µM] | 35.5µM*
COc1ccccc1C(=O)NC1CCN(c2nnc3ccccn23)CC1 | 13.5 | -16.6% | -5.3% | 28.2µM*
COc1cccc(NC(=O)N2CCCC3(C2)Nc2cccnc2NC3=NC2CCCC2)c1 (centres undefined) | 0.0 | -25.9% | -14.8% | ?
COc1ccc(C(=O)N2CCn3c(nnc3-c3ccc(NC(C)=O)cc3)C2)cc1 | 2.4 | . | . | .
O=C(c1cc(Br)cn2ccnc12)N1CCC(N2CCCCCC2=O)CC1 | -8.2 | 6.6% | 27.1% | 25.1µM*
COc1ccc(-c2nc(C)nc3c2CCC3)c2ccc(C)nc12 | 12.6 | -14.5% | 53.7% | 28.2µM*
CCOc1ccc(CNC(=O)c2c(C)sc3ccn(C)c(=O)c23)cc1 | 0.3 | 9.3% | -8.7% | i
Cc1cn2nc(C(=O)N3CCC(C)CC3)cc2c(N(C)Cc2ccccc2)n1 | -1.7 | -10.9% | 13.7% | 28.2µM*
COCc1cc(C[C@@H]2C[C@H](NCc3ccco3)C2(C)C)no1 | -8.9 | -0.6%[87.6 µM] | -3.1%[87.6 µM] | i
CCCCc1ccc(NC(=O)Cn2ccn3nc(-c4ccccc4)c(CO)c3c2=O)cc1 | 10.2 | 7.1% | -29.6% | 25.1µM*
SMILES | IP6K1 inhibitor | HEK293 viab | SNCA expr inh | KDM5B inh
Cc1ccc(C2=NC3(CCN(C(=O)c4cc(F)ccc4Cl)CC3)ON2)cc1 | 16.1 | -6.2% | 95.1% | i
CCc1ccccc1-n1nc(-c2c(C)nc3scc(CC(=O)N4CCCC4)n3c2=O)cc1C | 0.3 | -19.1% | 15.3% | 31.6µM*
COc1ccc(C(=O)N2CCC(Cc3nc(C(C)C)no3)CC2)cc1OC | -5.3 | 9.0% | 0.1% | i
CC1CCC(NC(=O)CN2CCN(c3cccc(F)c3C#N)CC2)CC1 (centres undefined) | . | . | . | i
COc1ccc(N2CCN(C(=O)c3nc(SC)ncc3Cl)CC2)cc1 | 3.5 | -8.6% | 2.7% | i
Cc1ccc(C2CCCN2S(=O)(=O)c2cnn(C(F)F)c2C)cc1 (centres undefined) | . | . | . | i
COCCN1Cc2nc(-c3ccc(OC)c(F)c3)ccc2OCC1=O | -2.8 | 1.1%[87.6 µM] | 18.3%[87.6 µM] | 39.8µM*
COc1ccc(-c2ccc3nnc(CNC(=O)Cc4cccc(F)c4)n3n2)cc1 | 1.8 | -15.3% | 22.5% | ?
Cc1cc2c(-c3cccc(S(C)(=O)=O)c3)nc(-c3c(C)noc3C)cc2[nH]1 | -18.4 | -24.6%[87.6 µM] | 79.1%[87.6 µM] | 35.5µM*
Cc1cc(NC(=O)c2cc3n(n2)CC(c2ccc4c(c2)OCO4)OC3)ccc1F (centres undefined) | 22.3 | -6.1% | -18.2% | 28.2µM*
CCOC(=O)c1ccc(NC(=O)CSc2ncc(S(=O)(=O)c3ccc(C)c(Cl)c3)c(=O)[nH]2)cc1 | -49.2* | -15.3% | -2.4% | i
COc1cccc(C(=O)NC2CCN(c3ccc4nnc(C)n4n3)C2)c1 (centres undefined) | 9.9 | . | . | .
COc1cccc(CCC(=O)NC(C)C(=O)N2CCN(c3ccccn3)CC2)c1 (centres undefined) | 1.8 | -9.6% | -7.7% | 22.4µM*
O=C(O)C(c1c[nH]c2ccccc12)N1CCN(CCNc2cc(=O)oc3ccccc23)CC1 (centres undefined) | . | . | . | i

Screens: PubChem BioAssay, National Center for Advancing Translational Sciences (NCATS)
